# Among all 7,900 compounds or so, about 400 (5.1%) showed an effect of 50% or more. This excerpt belongs to a sample that is enriched for strong results.
# Biological target: Parkinson's disease protein 7 (PARK7/DJ1) (human, UniProt Q99497)
# Experiment: primary screen, percent inhibition; read as competition with a fluorescent probe by fluorescence polarization; higher = more effect of the substance
# Details: 100 µM
# Protocol: The screen was conducted using the conditions as described above in 1536-well plates (Corning 3724) with a reaction volume of 8 μL per well. The compound library containing 7887 covalent fragments was purchased at Enamine Ltd. and received as 100 mM DMSO stocks in 384 well LDV Echo plates (Labcyte LP-0200). Stock solutions of 0.26 μM PARK7 and 80 nM JYQ-107 were prepared. Using a Labcyte Echo550 acoustic dispenser, 8 nL of the DMSO stock solution of the library compounds was transferred from the source plates into the empty 1536-well screening plates to obtain a 100 μM final compound concentration. Next, PARK7 (6 μL, final concentration 0.2 μM) was dispensed using a Biotek MultiflowFX liquid dispenser and incubated for 2 h, followed by dispensing the probe JYQ-107 (2 μL, final concentration 20 nM). After 2 h incubation, the FP signal was recorded on a BMG Labtech PHERAstar plate reader (λex/em 480/520 nm). The relative loss of FP signal compared with reference controls was used to calculate the remaining enzyme activity.
# Parkinson's disease protein 7 (PARK7/DJ1), sequence (Q99497 whole entry, looked up): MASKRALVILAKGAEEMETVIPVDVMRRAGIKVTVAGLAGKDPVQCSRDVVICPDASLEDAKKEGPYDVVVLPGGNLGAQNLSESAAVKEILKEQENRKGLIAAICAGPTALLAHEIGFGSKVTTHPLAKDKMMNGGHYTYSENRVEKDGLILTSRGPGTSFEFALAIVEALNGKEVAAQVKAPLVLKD
row,SMILES,Inhibition %
1,O=C(CCl)c1ccccn1,102%
2,COc1ccc(S(=O)(=O)n2ccc(C)n2)cc1C,2.32%
3,Cc1cc(C=C(C#N)C(N)=O)c(C)n1C1CC1,2.13%
4,O=C(CCl)Nc1ccc(Cl)cc1Cl,18%
5,O=S(=O)(F)c1ccc2ccccc2n1,69.3%
6,COc1ccc(CNC(=O)CCl)cc1OC,6.67%
7,Cn1cc(C=C(C#N)C(=O)NCCc2ccccc2)cn1,9.69%
8,COc1cccc(CS)c1,15.4%
9,C=CC(=O)N1CCN(c2ncnc3sc(C)cc23)CC1,0.554%
10,O=C(CCCl)Nc1ccc(F)cc1,5.87%
11,Cn1cc(C(=O)CCl)cc1C(N)=O,0.329%
12,O=S(=O)(F)c1ccc2cn[nH]c2c1,72.5%
13,C=CC(=O)N1CCC(C#N)(COC)CC1,5.2%
14,C=CC(=O)NC[C@H]1CC[C@H](c2ccccc2)O1,2.73%
15,O=C(CCl)Nc1ccc(OC(F)F)c(Cl)c1,45.8%
16,CN(C)CCn1c(S)nc2ccccc2c1=O,82.9%
17,O=C(O)CNC(=O)C12CC3CC(CC(Cl)(C3)C1)C2,7.56%
18,CC(=O)Nc1cccc(NC(=O)CCl)c1,19.2%
19,O=C(O)C(S)c1ccccc1 (stereo not shown),89.9%
20,C=CC(=O)Nc1ccc2c(c1)COC2,11.5%
21,Cc1sc(NC(=O)CCl)c(C)c1C,56.3%
22,C=CC(=O)N(C)C1C(C)CCCC1C (stereo not shown),5.45%
23,CN(Cc1ccc(OC(F)F)cc1)C(=O)CCl,51.1%
24,CC1CN(CC2OCCO2)CCC1c1ccccc1 (stereo not shown),8.86%
25,O=C(CCl)NC(=O)Nc1ccccc1,28.5%
26,Cc1ccoc1C=C(C#N)C(=O)NCCc1ccccc1,0.974%

row,SMILES,Inhibition %
1,Cc1oc(C(=O)O)cc1C(=O)CCl,92.2%
2,CS(=O)(=O)c1ccc(CNC(=O)CCl)cc1,10.2%
3,N#CC(=Cc1cnn(-c2ccccc2)c1)C(=O)O,10.6%
4,CC(=O)c1ccc(S(=O)(=O)F)cc1,34.9%
5,Cn1ccc(NS(=O)(=O)C=Cc2ccccc2)n1,11.1%
6,C=C(C(=O)O)c1ccccc1F,3.02%
7,O=C(CCl)NNC(=O)c1cc2c(s1)CCCC2,4.38%
8,O=C(O)CCc1ccc(S(=O)(=O)F)cc1,82.3%
9,CS(=O)(=O)n1cnc2ccccc21,11.4%
10,CN1CCCC(CCl)C1.Cl (stereo not shown),4.37%
11,CC1CCN(C(=O)CCl)c2ccccc2S1 (stereo not shown),6.09%
12,C=CC(=O)NC1CCC2(CC1)CC2(F)F (stereo not shown),3.45%
13,O=C(CCl)Nc1ccc(Cl)cc1,60.3%
14,CC(=O)Nc1ccc(OC(=O)N2CCCC2)cc1,8.48%
15,C=CC(=O)NCC(=O)NC1(C)CCCCC1,13.6%
16,O=C(CCl)Nc1ccccc1Oc1ccccc1,6.38%
17,N#Cc1ncccc1Cl,0.27%
18,C=CC(=O)Nc1ccccn1,3.17%
19,C=CC(=O)NCC1CCC2(COC(C)C2)O1 (stereo not shown),2.62%
20,COc1ccc(NCCS(=O)(=O)F)cc1.Cl,44.4%
21,O=C(CCl)N1N=C(c2ccco2)CC1c1cccs1 (stereo not shown),12.6%
22,C=CC(=O)N1CCC2COCC2C1 (stereo not shown),6.41%
23,C=CC(=O)N1CCCC(n2ccc(C(=O)NC)n2)C1 (stereo not shown),8.31%
24,Cn1cc(C(=O)CCl)cn1,77.2%
25,C=CC(=O)NC1CC2(COC(C)C2)C1 (stereo not shown),8.04%
26,C=CC(=O)N(C)CC(=O)N1c2ccccc2NC(=O)CC1C (stereo not shown),1.23%

row,SMILES,Inhibition %
1,Nc1cccnc1S(=O)(=O)F,81.4%
2,C=CC(=O)N1CCN2CCOCC2C1 (stereo not shown),8.35%
3,CN(C)Cc1ccc(B2OC(C)(C)C(C)(C)O2)s1,5.59%
4,Cc1cc(C=C(C#N)C(=O)NCC2CCCO2)ccc1F (stereo not shown),2.68%
5,O=C(c1cccnc1S)N1CCOC2(CCCC2)C1,6.34%
6,C=CC(=O)NC1CC(OCC)C12CCCCC2 (stereo not shown),4.59%
7,Cn1cc(C(C)(C)C(=O)Nc2cccc(S(=O)(=O)F)c2)cn1,88.2%
8,Cc1cccc(N2CCN(C(=O)n3ccnc3)CC2)c1C,6.87%
9,CN(C)c1ccc(CNC(=O)n2ccnc2)cc1,97%
10,COCC(C)NC(=O)C(C#N)=Cc1occc1C (stereo not shown),5.2%
11,O=c1[nH]nc(-c2ccc(F)cc2)o1,6.22%
12,Cc1ccc(B2OC(C)(C)C(C)(C)O2)cc1[N+](=O)[O-],3.85%
13,Cn1ccc(NS(=O)(=O)c2cccc(S(=O)(=O)F)c2)n1,97.7%
14,C=CC(=O)Nc1nsc(N2CCCC2)n1,16%
15,C=CC(=O)NC1CC(C(C)(C)C)C1 (stereo not shown),14%
16,Cc1nc2ccccc2nc1SC1CCOC1=O (stereo not shown),70.3%
17,C#CCN1CCN(c2oc(-c3ccco3)nc2C#N)CC1,53.7%
18,C=CC(=O)N1CCCC(c2n[nH]c(=O)o2)C1 (stereo not shown),1.49%
19,CC(C)CC(=O)NNS(=O)(=O)c1ccc(S(=O)(=O)F)cc1,30.6%
20,CCN(C(=O)CCl)C(C)c1ccc(F)cc1 (stereo not shown),9.9%
21,Cc1cc(C(=O)Cn2cnc(C#N)n2)c(C)s1,2.94%
22,O=C(CCCl)NC1CCCc2ccccc21 (stereo not shown),2.39%
23,Cn1c(=O)ccn(CC(=O)Nc2cccc(S(=O)(=O)F)c2)c1=O,99.6%
24,C=CC(=O)NC1CCc2cn(C(C)C)nc2C1 (stereo not shown),11.9%
25,Cc1ccc(NC(=O)CCl)cc1I,81.5%
26,ClCCCc1cccnc1,7.37%

row,SMILES,Inhibition %
1,C=CC(=O)NC1COc2cc(Cl)ccc2C1 (stereo not shown),6.51%
2,C=CC(=O)NCC1CCC2(CCCC2)O1 (stereo not shown),4.84%
3,CN(C(=O)CCl)c1nc2ccccc2s1,3.42%
4,Sc1nnnc2ccccc12,3.52%
5,C=CC(=O)NCc1coc2ccccc12,7.72%
6,N#Cc1cc(Cl)ccn1,52.6%
7,CS(=O)(=O)n1cc(N)cn1,10.7%
8,O=C(CCl)NCCc1ccc2c(c1)OCCO2,47.9%
9,Cc1cc2[nH]ncc2cc1S(=O)(=O)F,97.4%
10,CNC(=O)Nc1ccc(S(=O)(=O)F)cc1,22.2%
11,O=c1cnc2ccccc2n1CCS(=O)(=O)F,13.8%
12,Cc1nn(-c2ccccc2)c(C)c1C=C(C#N)C(=O)O,6.36%
13,Cc1ccc(C#N)nc1N1CCCOC(C)C1 (stereo not shown),42.8%
14,C=CC(=O)Nc1cc(C(F)(F)F)n[nH]1,9.56%
15,CC(=O)c1ccccc1NC(=O)CCl,19%
16,CS(=O)(=O)C(C#N)=Cc1cnn(-c2ccccc2)c1,10.2%
17,C=CC(=O)NC(C)(C)c1noc(C(C)(C)C)n1,17.1%
18,Cn1cc(S(=O)(=O)Oc2cccc(F)c2)c(=O)n(C)c1=O,5.3%
19,O=C(CS)Nc1ccccc1F,81.5%
20,CS(=O)(=O)N1CCc2cc(C(=O)CCl)ccc21,36.2%
21,Cl.NC1C=CS(=O)(=O)C1 (stereo not shown),9.63%
22,CN(C)S(=O)(=O)c1ccc(S)nc1,31.2%
23,CCc1ccccc1NC(=O)CCl,13.2%
24,c1ccc(OCC2CO2)cc1 (stereo not shown),9.6%
25,O=C(CCl)NCC1CCCO1 (stereo not shown),5.15%
26,O=C(CCl)NC1CCCC1,15.6%

row,SMILES,Inhibition %
1,Cc1ccc(NC(=O)CN(C)C(=O)CCl)cc1,96.5%
2,Cc1noc(C)c1CCn1ccnc1C#N,0.0226%
3,O=c1onc(-c2ncccn2)n1Cc1ccccc1F,1.26%
4,Cc1nc(C#N)c(N2CCN(C(=O)CCl)CC2)o1,38.4%
5,CCS(=O)(=O)N1CCc2cc(C(=O)CCl)ccc21,11.9%
6,O=C(CCCl)N1CCN(c2ncccn2)CC1,3.8%
7,CC(NC(=O)Oc1ccccc1)C(=O)O (stereo not shown),10.1%
8,C=CC(=O)Nc1c(C)nn(CC)c1C,2.74%
9,CC1(C)[C@@H](Nc2cnc(C#N)cn2)[C@@H]1c1ccccc1 (racemic),10.2%
10,C=CC(=O)NC1CC(OC)C1(C)C (stereo not shown),-3.29%
11,O=C(CCl)NC(=O)c1ccc(Cl)cc1,19.6%
12,COC(=O)c1cc(B2OC(C)(C)C(C)(C)O2)c(C)cn1,4.59%
13,N#CC(=Cc1cccc(Cl)c1Cl)C(N)=O,8.01%
14,Cc1ccc(C=CS(=O)(=O)Nc2cnn(CCO)c2)cc1,14.7%
15,Cc1nc(S)c(C#N)cc1C(=O)Nc1ccccc1,10.1%
16,C=CC(=O)N(Cc1cccc(-c2cccnc2)c1)C1CC1,12.4%
17,CN1C(=O)CCc2cc(C(=O)CCl)ccc21,19.5%
18,Cl.Cl.NC1CCN(C2CCOC2=O)CC1 (stereo not shown),5.74%
19,Cc1cc(C=C(C#N)C(N)=O)c(C)n1Cc1ccco1,7.44%
20,CN1CCN(C(=O)CCl)CC1.Cl,1.98%
21,C=CC(=O)N1CCCC(c2ccc(F)c(F)c2)C1 (stereo not shown),9.29%
22,Cc1ccc(NC(=O)CCl)cc1Br,75%
23,O=C(CCl)Nc1cccc(C(=O)N2CCSCC2)c1,6.3%

# Source: paper PMC9574860, “Chemical Toolkit for PARK7: Potent, Selective, and High-Throughput” (Journal of Medicinal Chemistry, 2022)
